Source: PubChem BioAssay
CSC inhib – blocks cancer stem cells | cancer stem cell-like cells viability, luminescence | 300,000 tested, 1.1% active | inhibition, % at 7.5 µM; in the data active means inhibition above about 75%; tested in HMLE shEcad cells
MPTP inh – permeability transition pore inhibition; isolated mouse mitochondria, Ca2+ swelling absorbance, 30 min; AID 602449; 360,000 tested, 1.4% active; inhibition, % at 10 µM;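 active means inhibition of 50% or more, scaled per plate between neutral and stimulator controls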;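 further: 0% = DMSO wells given calcium and 100% = 1 mM EGTA wells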
SKKanGAS inh – inhibitors of SKKanGAS S. pyogenes growth in kanamycin (SK-promoter or general growth effect); BacTiter-Glo, 6 h; inhibition, % at 7.5 µM; 300,000 tested, 1.3% active; AID 1662;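 active means mean replicate score, as percent of positive control median, at least 50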;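 further: strain carries kanamycin resistance gene driven by streptokinase promoter and grows in 40 µg/ml kanamycin; loss of luminescence reflects streptokinase promoter inhibition or plain growth inhibition; 0% = median of DMSO wells and 100% = positive control at its reference dose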
Mdm2 MdmX PPI – disrupts the human Mdm2-MdmX interaction | O15151+Q00987 | SaOS-2 split-luciferase Mdm2/MdmX complementation, luminescence | inhibition, % at 8 µM | 330,000 tested, 3% active;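 active means inhibition of at least 50% at 8 µM in the primary screen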
Target sequence (O15151 whole entry, looked up): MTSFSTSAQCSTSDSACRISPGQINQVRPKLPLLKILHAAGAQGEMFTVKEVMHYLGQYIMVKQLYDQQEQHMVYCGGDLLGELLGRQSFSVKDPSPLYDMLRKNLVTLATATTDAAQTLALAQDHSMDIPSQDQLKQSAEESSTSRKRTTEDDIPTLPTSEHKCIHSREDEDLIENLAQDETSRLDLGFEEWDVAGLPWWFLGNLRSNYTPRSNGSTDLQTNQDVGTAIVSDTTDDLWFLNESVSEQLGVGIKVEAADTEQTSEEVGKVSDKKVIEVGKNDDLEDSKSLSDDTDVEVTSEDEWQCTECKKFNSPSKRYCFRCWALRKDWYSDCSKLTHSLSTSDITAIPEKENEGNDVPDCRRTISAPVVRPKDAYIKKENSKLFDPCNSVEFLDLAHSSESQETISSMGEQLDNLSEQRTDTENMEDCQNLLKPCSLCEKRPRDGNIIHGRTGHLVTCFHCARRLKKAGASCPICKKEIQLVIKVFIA
Target sequence (Q00987 whole entry, looked up): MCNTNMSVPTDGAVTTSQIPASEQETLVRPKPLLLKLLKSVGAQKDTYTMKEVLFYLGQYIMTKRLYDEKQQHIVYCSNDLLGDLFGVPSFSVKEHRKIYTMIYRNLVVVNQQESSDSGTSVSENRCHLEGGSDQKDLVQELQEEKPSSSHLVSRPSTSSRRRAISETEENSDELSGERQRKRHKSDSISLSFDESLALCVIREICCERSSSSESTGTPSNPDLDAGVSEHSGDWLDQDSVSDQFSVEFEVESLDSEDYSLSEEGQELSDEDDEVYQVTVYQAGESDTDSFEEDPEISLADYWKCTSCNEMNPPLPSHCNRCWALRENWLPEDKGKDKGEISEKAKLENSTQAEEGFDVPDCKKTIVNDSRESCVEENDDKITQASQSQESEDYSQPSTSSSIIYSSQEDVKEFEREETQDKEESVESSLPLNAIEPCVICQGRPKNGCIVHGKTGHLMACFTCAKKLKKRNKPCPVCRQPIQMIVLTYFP
Beta cell apopt – beta cell apoptosis inhibition; INS-1E cytokine-induced death, ATP luminescence, 48 h; percent of positive-control rescue, neutral wells zero; protection from apoptosis, % (test concentration not listed); 300,000 tested, 0.8% active;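 active means Every replicate reaches about 75%, or at least half do and their mean reaches it too, limit read from the data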;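 further: 0% = cytokine-treated negative control wells and 100% = positive control rescue; higher means more ATP so stronger rescue from cytokine killing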
GRIN3A LBD mod – modulators (binders) of human NR3A ligand-binding domain; NR3A LBD differential scanning fluorimetry, Tm shift; 0% = protein alone, 100% = glycine-bound protein; Tm shift relative to glycine control, % at 25 µM; 340,000 tested, 2.5% active; AID 1259313;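 active means melting temperature shift of at least 10% of the positive control shift, at one fixed dose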
Mdm2 MdmX conf – human Mdm2/MdmX binding inhibition, confirmed; AID 489028; shares compounds with Mdm2 MdmX PPI; inhibition, % at 8 µM; 10,000 tested, 55% active; luminescent assay; in the data active means inhibition above about 40%
Full FLuc ctr – inhibits full-length luciferase, flagging false Mdm2/MdmX hits; shares compounds with Mdm2 MdmX PPI; SaOS-2 full-length luciferase counterscreen, luminescence; inhibition, % at 8 µM; 6,200 tested, 77% active;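 active means mean inhibition at 8 µM reaching about 37%, which flags the compound as non-specific, limit read from the data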;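 further: p53-null SaOS-2 cells with luciferase driven by a doxycycline-inducible promoter; compound on cells about two nights before reading with doxycycline added after day one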
Starred values were filed as active, the others as inactive; ? = inconclusive; nt = no result given. This is a sample that favours compounds with a hit; in the whole collection about 6.9% have one here.

SMILES	CSC inhib	MPTP inh	SKKanGAS inh	Mdm2 MdmX PPI	Beta cell apopt	GRIN3A LBD mod	Mdm2 MdmX conf	Full FLuc ctr
Cc1cnc(NC(=O)CCCc2nc3ccccc3s2)s1	5.8	-4.2	-9.3	89.8*	12.9	0.0	59.1*	54.0*
COc1ccc(CNC(=O)c2nc(S(=O)(=O)Cc3ccccc3)ncc2Cl)cc1	-7.9	-0.5	-5.2	76.6*	15.5	1.8	93.5*	1.5
CCOc1ccc(NC(=S)N=Nc2c(O)[nH]c3ccccc23)cc1	-18.3	2.4	101.0*	64.2*	19.5	-1.5	28.2	nt
CC(CN1CCN(CCOCCO)CC1)CN1c2ccccc2Sc2ccc(Cl)cc21 (centres undefined)	nt	-1.5	nt	nt	nt	nt	nt	nt
Cc1c(N=C2N=C(NC(=O)c3cccs3)c3ccccc32)c(=O)n(-c2ccccc2)n1C	28.0	0.7	21.2	77.6*	19.7	-2.4	13.1	nt
CCC1CCCCN1C(=O)CCC(=O)Nc1nnc(C(F)(F)F)s1 (centres undefined)	-9.7	1.7	0.9	4.7	-0.6	1.5	nt	nt
C/C(=N\NC(=O)c1ccc(F)cc1)c1ccccn1	104.3*	0.1	88.5*	97.3*	110.9*	11.8*	60.0*	58.2*
COc1cc(/C=N/Nc2nnc3c(n2)[nH]c2ccccc23)ccc1O	4.1	0.1	6.9	nt	-1.0	9.7	nt	nt
C#CCn1c(=NC(=O)c2sc3ccccc3c2Cl)sc2cc(S(N)(=O)=O)ccc21	15.0	0.8	18.5	nt	-0.7	9.2	nt	nt
Cc1cc(Cl)ccc1OCC(=O)NNC(=O)c1cccnc1	-7.3	-0.8	-1.5	2.8	-13.5	0.1	nt	nt
Cc1cc(CN2CCCC(N3CCc4ccccc4C3)C2)cc(C)c1O (centres undefined)	-15.3	1.9	1.4	0.3	nt	-2.0	nt	nt
C=CCn1c(C)cc(C(=O)CN2C(=O)c3ccccc3S2(=O)=O)c1C	-7.7	0.7	nt	74.5*	2.3	-1.3	78.7*	53.0*
CCOCc1c(C(=O)NC2=Nc3ccccc3NC(CC)=C2C(=O)OCC)oc2ccccc12	42.6	0.2	7.7	68.9*	9.5	-0.1	73.0*	64.8*
COc1cc2c(cc1OC)CN(C(=S)Nc1ccc(C)cc1C)CC2	22.5	1.8	1.4	-12.5	1.1	-1.5	nt	nt
COc1cccc(/C=N/N=C(\N)c2nonc2N)c1O	-2.5	0.6	9.0	-18.9	1.2	-2.0	nt	nt
Cc1nnc2ccc(-c3cccc(NS(=O)(=O)c4ccccc4[N+](=O)[O-])c3)nn12	23.5	-0.8	38.1	56.2*	13.1	0.7	54.6*	82.0*
CCN(CC)c1ccc(N)cc1	23.4	49.0	nt	80.1*	108.4*	1.6	14.8	nt
CCOc1ccccc1C1CC(=O)Nc2cc3c(cc21)OCCO3 (centres undefined)	56.3	11.4	-14.8	70.4*	19.3	-3.1	57.5*	122.7*
COc1ccc(N2CC(O)=C(c3nc(-c4ccc(Cl)cc4)cs3)C2=N)cc1	-6.7	0.5	15.0	52.8*	11.8	1.9	41.5*	62.6*
Cc1cc(C)cc(C(=O)NC(CC(N)=O)c2ccc(NC3CCCC3)c([N+](=O)[O-])c2)c1 (centres undefined)	6.1	-0.3	8.5	3.5	2.3	-4.2	nt	nt
COc1cc(OC)cc(-c2c(-c3ccc(F)cc3)c3cc(-c4cnc(OC)nc4)ccc3n2C)c1	3.9	1.2	nt	56.6*	1.3	0.7	53.8*	41.8*
COc1ccc2c(c1)-c1c(ssc1=S)C(C)(C)N2	8.8	2.0	-6.7	92.0*	-14.4	-8.1	87.2*	55.0*
O=C(/C=C\Nc1ccccn1)c1ccccc1	-11.9	-0.9	8.3	-41.6	2.0	-21.7	nt	nt
O=C(Nc1cccc(-c2nc3ccccc3s2)c1)c1cc(=O)c2ccccc2o1	-7.5	31.0	10.6	22.0	19.2	5.7	nt	nt
CN(Cc1ccno1)C(=O)CC1C(=O)NCCN1CC(c1ccccc1)c1ccccc1 (centres undefined)	-9.3	0.2	-2.7	24.6	-1.4	-2.4	nt	nt
SMILES	CSC inhib	MPTP inh	SKKanGAS inh	Mdm2 MdmX PPI	Beta cell apopt	GRIN3A LBD mod	Mdm2 MdmX conf	Full FLuc ctr
COc1ccc(C(=O)CC(Nc2ccc([N+](=O)[O-])cc2)c2ccc(Cl)cc2)cc1 (centres undefined)	39.7	27.8	29.9	52.8*	16.2	11.0*	15.2	nt
Cn1c(N)c(C(=O)COC(=O)/C=C/c2ccccc2)c(=O)n(C)c1=O	-26.7	-1.2	nt	-11.7	3.4	0.4	nt	nt
CNNC(=S)Nc1cccc(C(F)(F)F)c1	1.5	3.4	-4.2	-13.1	-4.0	-0.6	nt	nt
O=C1N[C@@H](Cc2ccccc2)COC(=O)[C@@H](Cc2ccc(F)cc2)CC/C=C/C[C@H]1CC(=O)N(CCO)Cc1ccccc1	-3.8	2.3	nt	52.0*	-1.8	-7.1	15.9	nt
CC(=O)NC(c1ccccc1)c1cc([N+](=O)[O-])c2cccnc2c1O (centres undefined)	119.7*	-19.1	33.7	63.3*	36.5	-6.7	67.0*	49.6*
COc1cccc(OC)c1C(=O)Nc1ccc2c(c1)Cc1ccccc1-2	-11.8	-2.5	-14.9	-20.1	6.1	-2.9	nt	nt
NC(=O)c1nsc(C(=O)N(c2ccccc2F)C(C(=O)NCc2ccccc2)c2ccc(O)cc2)c1N (centres undefined)	17.9	-0.4	6.4	52.2*	7.1	-12.3	65.8*	77.4*
CCN(CC)CCNC(=O)c1cc(S(=O)(=O)N2CCc3ccccc32)cn1C	-4.0	0.5	-1.1	24.7	-6.7	-1.6	nt	nt
Cc1ccccc1NC(=O)CNC(=O)c1ccc(C(F)(F)F)cc1	-0.1	-0.4	5.5	7.3	1.0	-9.6	nt	nt
CC(=O)Nc1nc(-c2ccc(-c3ccccc3)cc2)cs1	nt	0.4	nt	nt	nt	nt	nt	nt
CCn1c(C)cc(C(=O)CN2C(=O)c3ccccc3S2(=O)=O)c1C	-11.5	-0.3	nt	88.2*	-6.4	0.5	81.3*	23.2
Cc1cc(C)c2[nH]c(=O)c(CN(CC3CCCO3)C(=S)Nc3ccccc3)cc2c1 (centres undefined)	11.9	3.1	3.6	-4.2	-0.5	-21.4	nt	nt
COc1ccc(-c2ccc3oc(-c4ccc(OC)cc4)c(C#CCO)c3c2)cc1	10.1	1.4	?	87.9*	26.2	3.3	72.6*	20.5
CC(/C=N/NC(=O)c1cccs1)=C\c1ccccc1	-8.2	-2.2	10.4	-10.8	0.0	-7.2	nt	nt
Cc1ccc(C(CC(=O)N2CCNCC2)c2ccccc2)c(O)c1C (centres undefined)	-1.3	0.4	5.9	20.7	-1.1	0.2	nt	nt
O=C(NCc1cccnc1)c1c(O)c2cccc3c2n(c1=O)CCC3	-1.2	-2.5	-2.4	70.8*	-7.0	-0.6	44.7*	31.4
O=C(NC(Cc1c[nH]c2ccccc12)C(=O)Nc1ccc(OC(F)(F)F)cc1)c1cccs1 (centres undefined)	51.5	14.3	-12.7	93.0*	0.8	32.8*	93.5*	25.7
CN1C(=O)C(O)(C2COC(C)(C)CC2=O)c2cc(Br)ccc21 (centres undefined)	33.6	0.9	-1.9	52.9*	-5.3	1.2	28.6	nt
